Rows were chosen to be rich in hits. Some 15% of all compounds tested hit in one or more screens of this group.
Pf growth 48h: inhibits P. falciparum growth in the first generation, 48 h. P. falciparum luciferase growth in erythrocytes, 48 h. Potency, µM (series often up to 28.7 µM), without a hit: top-dose activity change, negative = inhibition, usual class: inhibitors. 310,000 tested, 5.9% active; note: potency is the fitted concentration of half-maximal effect; % is set by controls: 0 for no effect and ±100 for the full control effect
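Cell-based growth assay: transgenic P. falciparum expressing firefly luciferase, cultured in red cells within RPMI 1640 containing 0.5% w/v Albumax, 24 mM bicarbonate and gentamycin. A drop in luciferase activity indicates inhibition.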
Pf growth 96h: P. falciparum growth inhibition at 96 hour, primary screen for plastid delayed-death inhibitors; Potency, µM (highest dose often 28.7 µM), without a hit: at the highest dose activity change, negative = inhibition, hits mostly inhibitors; P. falciparum luciferase reporter growth, 96 h; 320,000 tested, 6.9% active; note: potency is the fitted concentration of half-maximal effect; % is set by controls: 0 for no effect and ±100 for the full control effect
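P. falciparum expressing integrated firefly luciferase grown in erythrocytes (2% hematocrit, 0.05% parasitemia final) with compounds for 96 hours at 37 C, 5% CO2. Growth inhibition read as loss of luminescence after adding luciferase detection reagent.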
HCMV antiviral: blocks human cytomegalovirus replication | HFF cells, HCMV-luciferase reporter, 72 h; stronger effect = lower value | activity change, negative = inhibition, % at 57.5 µM | 410,000 tested, 4.5% active | AID 1259415; in the data active = activity change below about -60%; inconclusive = no clear call, values can overlap the other calls; inactive = above about -39%; note: % is set by controls: 0 for no effect and ±100 for the full control effect
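Human foreskin fibroblasts infected with luciferase-reporter HCMV at MOI 1 PFU/cell, compounds at two doses. Luciferase measured 72 h post infection; normalized to buffer-only basal and Salinomycin (10uM) controls.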
SARS PLP yeast: inhibitors of SARS-CoV papain-like protease in yeast; 330,000 tested, 0.19% active; S. cerevisiae expressing SARS-CoV PLpro, growth rescue; Potency, µM (doses to about 32.9 µM), for the others: top-dose activity, positive = growth rescue, actives largely listed as activators; calls by dose curve; note: potency is the fitted concentration of half-maximal effect; 0% is about no effect; nearly all actives have a fitted effect of over 55% in size
HCV inh: inhibitors of hepatitis C virus infection | Huh7.5.1 HCVcc-Cre infection, luciferase reporter, 44 h | Potency, µM (top dose mostly 41.8 µM), for inactives: at the top dose activity change, negative = inhibition, most hits filed as inhibitors | 340,000 tested, 3.4% active; note: potency is the fitted concentration of half-maximal effect; % is set by controls: 0 for no effect and ±100 for the full control effect
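Luciferase read-out (15 sec integration) after a 15 min room-temperature substrate step quantifies HCVcc-Cre infection. Cells, 1,000 per well, had compound added 4 h post-plating, then virus at ~0.5 moi, and were cultured 44 h.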
Sm TGR inh: blocks Schistosoma mansoni thioredoxin glutathione reductase; Q962Y6; purified TGR, DTNB reduction, TNB absorbance 405 nm; Potency, µM (doses to about 114 µM), for inactives: at the highest dose activity change, negative = inhibition, most hits filed as inhibitors; 360,000 tested, 3% active; note: potency is the fitted concentration of half-maximal effect; % is set by controls: 0 for no effect and ±100 for the full control effect; nearly all actives have a fitted effect of over 60% in size
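Kinetic colorimetric format: TGR-catalysed, NADPH-driven DTNB reduction monitored via TNB absorbance. Enzyme dispensed at 20 nM; compound exposure 15 min at room temperature before reaction start.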
An asterisk follows results filed as active; [ ] = another dose, or the depositor's remark. Unless noted, calls come from the whole dose curve; as a rule, active = well fitted curve in the direction sought with a large enough effect; inconclusive = small, poorly fitted or top-dose-only effect, or another doubt; inactive = no such curve, though single readings can be large; an effect the other way counts as inactive or inconclusive.

`Cc1ccccc1NC(=O)CSC1=C(C#N)C(c2ccsc2)CC(=O)N1` (centres undefined) gave Pf growth 48h -4%, HCMV antiviral -62*, SARS PLP yeast 2%, HCV inh inconclusive and Sm TGR inh 2%.
`O=S1(=O)N[C@H](Cc2ccccc2)COc2cccc(N3CCC[C@@H]3CO)c21` gave HCMV antiviral -12.
COc1cc2ccccc2cc1C(=O)N1CCN(c2ccccn2)CC1 was read as Pf growth 48h 8%, Pf growth 96h 11%, HCMV antiviral -63*, SARS PLP yeast -21%, HCV inh -2% and Sm TGR inh -4%.
COC(=O)C1OCOC2C(C(=O)OC)OCOC12 (centres undefined) was read as HCMV antiviral -10 and HCV inh 8%.
For O=C(Nc1ccc2oc(-c3ccncc3)nc2c1)c1ccc(F)cc1 the results were Pf growth 48h -12%, Pf growth 96h -2%, HCMV antiviral inconclusive, SARS PLP yeast -1%, HCV inh 22µM* and Sm TGR inh -10%.
COCCNC(=S)N/N=C(\C)c1ccccc1F was read as Pf growth 48h inconclusive, Pf growth 96h 9.3µM*, HCMV antiviral -37, SARS PLP yeast 2%, HCV inh -7% and Sm TGR inh inconclusive.
For COc1cc(NC(=O)C2CCN(S(=O)(=O)c3c(C)noc3/C=C/c3c(C)cc(C)cc3C)CC2)cc(OC)c1 the results were HCMV antiviral 33 and Sm TGR inh 2%.
For CCc1ccc(OCC(=O)Nc2ccc(S(=O)(=O)N3CCCC3)cc2)c(Br)c1 the results were Pf growth 48h 13µM*, HCMV antiviral -16, SARS PLP yeast 4%, HCV inh inconclusive and Sm TGR inh 9%.
Cc1ccc(Sc2ccc(C(=O)N3CCOCC3)cc2[N+](=O)[O-])cc1 was read as Pf growth 96h -9%, HCMV antiviral -75*, SARS PLP yeast -1%, HCV inh -14% and Sm TGR inh -5%.
`CC1CCN(C2=C(NS(=O)(=O)c3ccccc3)C(=O)c3ccccc3C2=O)CC1` gave Pf growth 48h inconclusive, Pf growth 96h inconclusive, HCMV antiviral -24, SARS PLP yeast -8%, HCV inh -23% and Sm TGR inh 1%.
Screening O=S(=O)(c1ccc(F)c(F)c1F)N1CCN(C(=S)Nc2ccccc2)CC1 returned Pf growth 48h 2.3µM*, Pf growth 96h inconclusive, HCMV antiviral 17, SARS PLP yeast -3%, HCV inh -16% and Sm TGR inh 2%.
For CC(C)(C)c1ccc(C(=O)NC(=S)NCc2ccco2)cc1 the results were Pf growth 48h inconclusive, Pf growth 96h 10%, HCMV antiviral -23, SARS PLP yeast 2%, HCV inh -11% and Sm TGR inh inconclusive.
`O=C(c1cc(S(=O)(=O)N2CCCCC2)ccc1F)N1CCCCC1` gave Pf growth 48h 2.3µM*, Pf growth 96h inconclusive, HCMV antiviral 22, SARS PLP yeast 6%, HCV inh 10% and Sm TGR inh 8%.
O=C(NCc1ccco1)N[C@H]1CC[C@@]23CCCN2C(=O)CCC[C@H]3C1Cc1ccccc1 (some centres undefined) was read as HCMV antiviral 6.
`CC(CNC(=O)c1cccs1)c1ccc([N+](=O)[O-])cc1` (centres undefined) gave Pf growth 48h inconclusive, Pf growth 96h inconclusive, HCMV antiviral inconclusive, SARS PLP yeast -3%, HCV inh -2% and Sm TGR inh -4%.
For CCCN1CCc2c(sc(NC(=O)C3CCN(S(=O)(=O)c4cccs4)CC3)c2C(N)=O)C1 the results were Pf growth 48h inconclusive, Pf growth 96h inconclusive, HCMV antiviral -15, SARS PLP yeast 1%, HCV inh inconclusive and Sm TGR inh -13%.
Screening O=C(NCc1ccccc1)C1(C(F)(F)F)C/C(=C\CCO)CCCO1 (centres undefined) returned HCMV antiviral 5 and HCV inh 15%.
Screening COc1ccccc1C(=O)COC(=O)c1cc(S(=O)(=O)N2CCCCC2)ccc1N1CCOCC1 returned Pf growth 48h 9.3µM*, Pf growth 96h inconclusive, HCMV antiviral 36, SARS PLP yeast 9%, HCV inh -21% and Sm TGR inh -12%.
Screening COc1cc(OC)c(-c2cc(C(=O)NCc3ccc(F)cc3)c3c(-c4ccccc4)[nH]nc3n2)cc1OC returned HCMV antiviral -93* and Sm TGR inh -3%.
`COc1ccc(C(=O)C2CCN(C(=S)NCCc3ccc(OC)c(OC)c3)CC2)cc1` gave Pf growth 48h 0%, Pf growth 96h 48%, HCMV antiviral inconclusive, SARS PLP yeast 0%, HCV inh inconclusive and Sm TGR inh 50%.
`O=c1[nH]c(CS(=O)(=O)c2ccccc2)nc2ccccc12` gave Pf growth 48h 19%, HCMV antiviral -21, SARS PLP yeast -6%, HCV inh 0% and Sm TGR inh inconclusive.
Cc1nn(C(C)C(=O)NC2CCCCCC2)c(=O)c2nn(-c3ccccc3)c(C)c12 (centres undefined) was read as Pf growth 48h -11%, Pf growth 96h 12µM*, HCMV antiviral -11, SARS PLP yeast -7%, HCV inh inconclusive and Sm TGR inh -5%.
`COc1ccc(CN2CCC(n3nccc3NC(=O)c3cccc(F)c3)CC2)cc1O` gave Pf growth 48h inconclusive, Pf growth 96h 30%, HCMV antiviral -87*, SARS PLP yeast 5%, HCV inh -19% and Sm TGR inh 19%.
`COCCN(CC1CCCN(C2Cc3ccccc3C2)C1)C(=O)c1ccc(C(C)=O)cc1` (centres undefined) gave Pf growth 48h inconclusive, Pf growth 96h 49%, HCMV antiviral -16, SARS PLP yeast -7%, HCV inh 6% and Sm TGR inh inconclusive.
Screening CC(C)c1cccc(-c2csc(C(O)c3cccc(Cl)c3)n2)c1 (centres undefined) returned HCMV antiviral -24.
Screening N#C/C(=C\c1ccc(OCc2ccc(Cl)cc2Cl)cc1)c1nc2ccccc2[nH]1 returned HCMV antiviral 20 and Sm TGR inh -12%.
Screening Cc1c(C)n2c(SCC(=O)N3CC(C)OC(C)C3)nnc2[nH]c1=O (centres undefined) returned Pf growth 48h inconclusive, Pf growth 96h 5.2µM*, HCMV antiviral -16, SARS PLP yeast 3%, HCV inh -1%[8.37 µM] and Sm TGR inh -2%.
O=C(CCN1C(=O)/C(=C\C=C\c2ccccc2)SC1=S)Nc1ccccc1C(=O)O was read as Pf growth 48h 6%, Pf growth 96h 9.3µM*, HCMV antiviral inconclusive, SARS PLP yeast -2%, HCV inh -7% and Sm TGR inh -24%.
Screening CCOC(=O)N1CCN(Cc2nc3ccc([N+](=O)[O-])cc3c(=O)n2-c2ccc(OC)cc2OC)CC1 returned Pf growth 96h 3%, HCMV antiviral 61, SARS PLP yeast 5%, HCV inh -17% and Sm TGR inh 40µM*.
`COC(=O)N/N=C/c1cccs1` gave Pf growth 48h 30%, Pf growth 96h inconclusive, HCMV antiviral -26, SARS PLP yeast 0%, HCV inh 10% and Sm TGR inh 0%.
Screening CC1=C(C(=O)Nc2ccccc2)C(c2ccc(C(=O)O)cc2)n2ncnc2N1 (centres undefined) returned HCMV antiviral 22 and Sm TGR inh -2%.
